# ALDH1A1 inh – blocks purified human ALDH1A1 activity. P00352. Purified ALDH1A1, NADH fluorescence, propionaldehyde substrate. Potency, µM (doses to about 75.3 µM), most hits filed as inhibitors. hit rate 7.3% among 220,000
# PNC assembly inh – perinucleolar compartment assembly inhibition | PC3M PTB-GFP, PNC prevalence imaging, 16 h; hits give low values | activity change (PNC), negative = inhibition, % at 10 µM | hit rate 3.1% among 140,000;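 active = readout at or below -70, meaning at least 70% loss of cells showing the perinucleolar compartment, a nuclear body marking cancer cells; inconclusive = readout between -30 and a set limit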
#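 Read-out is percentage of cells bearing a perinucleolar compartment, from automated 20x imaging of fixed, Hoechst-stained PC3M PTB-GFP cells. Cells were seeded 4 h, then exposed 16 h to compound (23 nl of library stock) in duplicate plates.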
# HPGD block – HPGD (human) dehydrogenase inhibition; P15428; hit rate 4.3% among 150,000; AID 894; purified HPGD, NADH fluorescence kinetic, PGE2 substrate; Potency, µM, usual class: inhibitors
# Target sequence (P15428 whole entry, looked up): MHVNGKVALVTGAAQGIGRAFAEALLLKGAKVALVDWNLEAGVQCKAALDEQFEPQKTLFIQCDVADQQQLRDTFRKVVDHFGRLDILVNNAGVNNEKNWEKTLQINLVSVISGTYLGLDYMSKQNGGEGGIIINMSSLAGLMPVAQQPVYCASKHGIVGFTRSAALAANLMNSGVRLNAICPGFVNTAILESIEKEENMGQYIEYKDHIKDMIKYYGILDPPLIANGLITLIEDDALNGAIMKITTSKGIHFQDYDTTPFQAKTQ
#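 20 nM HPGD preincubated 15 min at room temperature with compound in 50 mM Tris-HCl pH 8, 0.01% Tween 20. Started with 1 mM NAD+ and 30 uM prostaglandin E2; NADH fluorescence (360/450 nm) read 5 times over 30-s intervals, last minus first.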
# Numbers stand for hits; n = inactive; u = inconclusive; x = no result shown; [ ] = dose if it differs, or a comment. Sampled rows, rich in hits. Any-hit rate of the full collection: about 11%. Unless noted, calls come from the whole dose curve; as a rule, active = well fitted inhibition curve with a large enough effect (not every such curve was filed as active); inconclusive = small, poorly fitted or top-dose-only effect, or another doubt; inactive = no such curve, though single readings can be large or run the other way.
SMILES,ALDH1A1 inh,PNC assembly inh,HPGD block
CC1CCN(C(=O)CCc2ccc(S(=O)(=O)NC(C)(C)C)cc2)CC1,n,n,n
O=C(/C=C/c1ccccc1)N1CCN(Cc2nc3ccccc3c(=O)[nH]2)CC1,u,n,31.6µM
Fc1ccc(C2NCCn3cccc32)cc1 (configuration not stated),u,n,n
COCCn1c(SCC(=O)Nc2nnc(C)s2)nnc1-c1cc2ccccc2cc1O,u,-91,u
O=C(COC(=O)/C=C/c1ccccc1)NCc1ccccc1Cl,n,x,x
N/C(=N\OS(=O)(=O)c1ccc(Br)cc1)c1ccncc1,n,u,n
COc1ccccc1C1C([N+](=O)[O-])=CC([N+](=O)[O-])=CN1C (configuration not stated),13µM,u,n
O=C(NCCc1c[nH]c2ccccc12)[C@@H]1C[C@H]1[C@@H](NP(=O)(c1ccccc1)c1ccccc1)c1ccccc1,n,n,n
O=[N+]([O-])c1ccc(CN2CCSCC2)cc1,n,x,x
CC(C)C[C@@H](CC(=O)N[C@@H](CCC(=O)O)CC(=O)O)NC(=O)[C@@H]1CCCC[C@H]1NC(=O)C[C@H](CCCN)NC(=O)C[C@H](CO)NC(=O)[C@@H]1CCCC[C@H]1N,n,x,n
O=S(=O)(Nc1nc2ccccc2nc1N1CCc2ccccc2C1)c1ccc(Cl)cc1,u,n,n
CCOc1ccccc1Nc1ccc(C(=O)O)cc1NC(C)=O,u,n,22.4µM
CCc1ccc2c(c1)C(NC(C)=O)C(=O)N2CC (configuration not stated),22µM,n,n
Cc1ccccc1NC(=S)N1CCC(NC(=O)c2ccco2)CC1,n,x,x
Cc1nccn1CC(O)COc1ccccc1 (configuration not stated),n,n,n
COc1cc(Nc2cc(C)nc3nc(C)nn23)cc(OC)c1OC,n,n,n
COC(=O)c1c(C(=O)NCc2ccccc2)ncn1CC(O)COc1ccccc1 (configuration not stated),7.9µM,n,n
CCCCN(C)S(=O)(=O)c1ccc(C(=O)N=c2sc3cc(NC(C)=O)ccc3n2C)cc1,n,-94,n
c1ccc2[nH]c(SCc3cscn3)nc2c1,n,-103,n
Cc1ccc(C=C2C(=O)c3ccccc3C2=O)o1,n,n,n
COc1ccc(NC(=S)NCc2cccnc2)cc1,n,x,x
CC(C)C[C@@H](CC(=O)N[C@H](CC(=O)N[C@@H]1CCNC[C@H]1C(=O)N[C@H](CC(=O)N[C@@H](CCC(=O)O)CC(=O)O)Cc1c[nH]c2ccccc12)C(C)C)NC(=O)[C@@H]1CNCC[C@H]1N,u,x,n
CCOc1ccc(-c2nnn(CC(=O)NCc3ccccc3)n2)cc1,n,x,x
CC(C)CN(CC(C)C)C(=O)CS(=O)(=O)Cc1ccccc1,u,n,n
NC(=S)NN=C1C2CC3CC(C2)CC1C3,25.1µM,x,x
SMILES,ALDH1A1 inh,PNC assembly inh,HPGD block
Cc1ccc(C)c(SCC(=O)OCC(=O)c2ccco2)c1,u,n,17.8µM
O=C(O)CSC1CC(=O)N(c2ccc(Cl)c(Cl)c2)C1=O (configuration not stated),3.16µM,u,n
Cc1cccc(-n2cnc3cc(C(=O)N4CCc5ccccc54)ccc32)c1,u,u,22.4µM
COc1ccc(Nc2cc(C)nc3nc(C)nn23)c(OC)c1,n,n,8.91µM
Nc1ccccc1SC1CC(=O)N(c2ccc(Cl)c(Cl)c2)C1=O (configuration not stated),n,x,x
CCc1ccc(C(=O)/C=C/c2ccc([N+](=O)[O-])o2)cc1,3.55µM,n,n
COc1ccc(C2=NN(C(=S)Nc3ccccc3)C(c3ccccc3)C2)cc1 (configuration not stated),13µM,n,n
Cc1ccc(NC(=S)NCC2CCCO2)cc1C (configuration not stated),u,n,n
O=[N+]([O-])c1cccc(/C=N\NC2=CS(=O)(=O)C=C2)c1,n[13.5 µM],x,n
CCOC(=O)Cc1csc(NC(=O)COc2cc(C)cc(C)c2)n1,n,x,x
Cc1ccc(-n2c(Cc3cccs3)nnc2SCC(=O)Nc2ccc(F)c(F)c2)cc1,u,n,n
CCOC(=O)c1c(N)sc(C(=O)N2CCCCCC2)c1C,u,n,x
O=C(CN1CCN(Cc2ccccc2F)C1=O)NCCN1CCOCC1,n,n,n
O=C(NC1CCN(Cc2ccccc2)CC1)c1ccc(N2CC3CC(C2)c2cccc(=O)n2C3)c([N+](=O)[O-])c1 (configuration not stated),n,x,x
COc1ccc(C(=O)N2CCN(Cc3ccc4c(c3)OCO4)CC2)cc1[N+](=O)[O-],1.6µM,x,x
CCOC(=O)/C(C(=O)Nc1ccc(Br)cc1)=C1/NC(C)(C)Cc2ccccc21,u,n,n
COc1ccccc1NC(=O)C1=C(C)NC(=O)NC1c1cccs1 (configuration not stated),n,x,x
CCCC(C)NC(=O)COc1ccc(S(=O)(=O)N2CCCC2)cc1 (configuration not stated),n,x,x
C=COCCNC(=O)Nc1ccc(Cl)c(Cl)c1,n,n,20µM
CC(C)(C)c1nc(SCC(=O)NCc2ccco2)c2ccccc2n1,u,n,n
CC(C)c1nc2c(c(=O)c3ccccc3n2C)c(=O)n1CCc1ccccc1,n,x,x
CSc1ccc(S(=O)(=O)N(CC(=O)NN=C2CCN(C)CC2)c2ccc(C)cc2)cc1,5.01µM,x,x
S=C(NCCc1ccccc1)Nc1ccccc1Cl,n,u,n
Cn1c(=O)cnc2cnc(Oc3ccccc3)nc21,u,x,n
CCc1oc2ccccc2c1C(=O)CCN1CCCCC1,0.11µM,n,28µM
SMILES,ALDH1A1 inh,PNC assembly inh,HPGD block
CCCCC(=O)NNC(=S)NC(=O)c1ccc([N+](=O)[O-])cc1,5.62µM,x,x
O=c1oc2ccccc2c(N2CCCCC2)c1CN1CCCC1,n,n,n
CCCCCn1c(=O)[nH]c2cc(C(=O)NCCc3ccc(OC)c(OC)c3)ccc2c1=O,n,n,n
CCc1ccccc1-n1nnnc1-c1cnccc1C(F)(F)F,17.8µM,x,x
Cc1ccc(S(=O)(=O)N[C@@H]2COC(=O)C/C=C\[C@H](C)COC(=O)N[C@@H](C)C(=O)C/C=C\[C@H]2C)cc1,n[13.5 µM],x,x
CN(C)c1ccc(NC(=O)c2cn(-c3ccccc3)nc2-c2cccs2)cc1,8.9µM,u,n
c1ccc(CN2CCC3(CC2)SSC2(CCN(Cc4ccccc4)CC2)SS3)cc1,n[13.5 µM],x,n
Cc1[nH][nH]c(=O)c1C(c1ccc(-c2ccc(Cl)cc2Cl)o1)c1c(C)[nH][nH]c1=O,u,n,u
NS(=O)(=O)c1ccc(NC(=O)COC(=O)COc2cccc(C(F)(F)F)c2)cc1,n,x,x
COc1ccccc1C1CCN(C(=O)c2cccc([N+](=O)[O-])c2)CC1,n,x,x
Cn1c(-c2cccc(Br)c2)n[nH]c1=O,n,x,x
CN(C)c1nnnn1-c1ccccc1Oc1ncc(C(F)(F)F)cc1Cl,n,x,x
Cc1ccc(NC(=O)C2CC(=O)N(CCc3ccccc3)C2)c(C)c1 (configuration not stated),n,x,x
Cc1cc(C)cc(NC(=O)C2CCCN(c3nc(C)cc(C)n3)C2)c1 (configuration not stated),n,n,n
COc1ccc2c(c1)CCc1c(C(=O)N3CCCCCC3)noc1-2,u,n,10µM
COc1ccccc1CNC(=O)CSc1ccc(-c2cccc([N+](=O)[O-])c2)nn1,n,x,x
Cc1nnc(SCC(=O)Nc2sc3c(c2C(=O)c2ccccc2)CCCC3)s1,u,u,n
CCC1C(=O)N=C(SCC(=O)Nc2ccc(C(=O)OC)cc2)NC1=O (configuration not stated),n,n,14µM
O=C(O)c1cc([N+](=O)[O-])ccc1NCc1ccccc1Cl,n,x,x
